TDP1 cell CPT – DT40-hTDP1 cell growth loss with CPT; chicken DT40 Tdp1-/-;hTDP1 cells + 20 nM CPT, ATP luminescence, 48 h; Potency, µM (doses to about 46.2 µM), for inactives: at the top dose activity change, negative = growth inhibition, usual class: inhibitors; 420,000 compounds, 12% hits; AID 686979; note: potency is the fitted concentration of half-maximal effect; nearly all actives have a fitted effect of over 55% in size
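Chicken DT40 Tdp1-/- cells complemented with human TDP1, 400 cells/well, exposed to compounds plus 20 nM camptothecin for at least 48 h at 37 C; viability read as ATP content by CellTiter-Glo luminescence.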
HT1080NT lethal – kills 2HG-producing HT-1080-NT fibrosarcoma cells. AID 686970. Potency, µM (highest dose often 46.1 µM), inactives show top-dose activity, negative = less viability, usual class: cytotoxic. 360,000 compounds, 1.6% hits. HT-1080-NT fibrosarcoma viability, CellTiter-Glo ATP luminescence, 48 h;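 note: NT is the 2HG producing partner of a matched IDH1 knockdown line; potency is the fitted concentration of half-maximal effect; 0% = DMSO-treated cells and -100% = media-only wells without cells; nearly all actives have a fitted effect of over 55% in size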
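HT-1080-NT; 750 cells/well; 5% FBS RPMI; 48 h compound, 37 degrees C; CellTiter-Glo luminescence; curve fitting and curve-class assignment.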
TDP1 cell noCPT – qHTS for Inhibitors of human tyrosyl-DNA phosphodiesterase 1 (TDP1): qHTS in cells in absence of CPT. DT40 Tdp1-/- hTDP1 cells, no CPT, ATP luminescence, 48 h. Potency, µM (highest dose often 46.2 µM), for inactives: top-dose activity change, negative = growth inhibition, most hits filed as inhibitors. 420,000 compounds, 15% hits. AID 686978, 2013; note: potency is the fitted concentration of half-maximal effect; nearly all actives have a fitted effect of over 55% in size
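Seeded 400 DT40-hTDP1 cells/well (vehicle DMSO, no 20 nM CPT); pinned compounds; ≥48 hr at 37 °C; CellTiter-Glo luminescence as viability measure.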
HT1080 IDH1KD tx – toxicity to HT-1080 IDH1 knockdown cells (counter line); Potency, µM (series often up to 46.1 µM), for the others: at the top dose activity, negative = toxicity, hits mostly cytotoxic; HT-1080 IDH1 knockdown viability, ATP luminescence, 48 h; 360,000 compounds, 2% hits; AID 686971;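 note: potency is the fitted concentration of half-maximal effect; 0% = DMSO wells and -100% = cell-free medium wells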
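In this qHTS, HT-1080 cells depleted of IDH1 are exposed for 48 h at 37 °C to compound titrations. Toxicity is scored from CellTiter-Glo luminescence, with DMSO as full viability and medium alone as none.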
IL1B secr inh – inflammasome signaling inhibition, IL-1 beta readout | THP-1 LPS/ATP IL-1B secretion, AlphaLISA, 16 h; active compounds read low | activity change, % at 57.5 µM | 360,000 compounds, 4.7% hits | AID 743279; in the data active = activity change below about -50%; inconclusive = mostly about -30% to -49%
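Secreted IL-1B measured by AlphaLISA bead assay after 16 h compound exposure of THP-1 cells; compounds (final up to 57.5 uM) added 1 h before LPS (250 ng/mL) and ATP (1.25 mM) stimulation; lower signal means less secretion.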
Numbers without * were called inactive; ? = inconclusive; . = no result shown; [ ] = remark or other dose. Shown are actives, neighbours in structure and some others; about 19% of the full set was active somewhere. Unless noted, calls come from the whole dose curve; as a rule, active = well fitted curve in the direction sought with a large enough effect; inconclusive = small, poorly fitted or top-dose-only effect, or another doubt; inactive = no such curve, though single readings can be large; an effect the other way counts as inactive or inconclusive. Unless noted, % is set by controls: 0 for no effect and ±100 for the full control effect.

SMILES	TDP1 cell CPT	HT1080NT lethal	TDP1 cell noCPT	HT1080 IDH1KD tx	IL1B secr inh
COC(=O)c1ccc(-c2ccco2)n1Cc1nc(-c2ccc(OC)c(OC)c2)oc1C	23.1µM*	-26.0%	16.4µM*	?	?
Cc1ccc(NC(=O)C2CCCN(c3nnc(-n4c(C)ccc4C)s3)C2)cc1Cl (configuration not stated)	?	.	20.6µM*	.	.
CCc1ccc(C(=O)CN2C(=O)NC3(CCCCCC3)C2=O)cc1	?	-6.3%	23.1µM*	-14.0%	-26.8
N#Cc1ccccc1S(=O)(=O)NC(=O)[C@H]1O[C@@H](n2cnc3c(N)ncnc32)[C@H](O)[C@@H]1O	?	17.5%	13µM*	14.0%	0.0
COc1ccc(Nc2nc(C)cc(C)c2C#N)cc1OC	-12.8%	0.4%	-15.3%	1.9%	-8.8
CC(C(=O)NC1CCCC1)n1c(-c2ccccn2)nc2ccccc21 (configuration not stated)	?	-1.2%	?	-11.4%	13.1
COc1ccc(-n2c(C)cc(/C=C3/SC(=S)N(C)C3=O)c2C)cc1	20.6µM*	-1.8%	18.4µM*	-1.8%	-7.1
CCOc1ccc(-c2nnn(CC(=O)c3ccc4c(c3)OCCO4)n2)cc1	?	1.4%	16.4µM*	-10.9%	3.9
CCOC(=O)C(Cc1ccc(O)cc1)NC(=O)CNC(=O)C(CC(C)C)NC(=O)OC(C)(C)C (configuration not stated)	-2.4%	-13.6%	-16.6%	-6.8%	-98.7*
COc1ccc(OCC(=O)Nc2ccc3c(c2)nc(CCNC(=O)c2ccco2)n3C)cc1	-4.7%	.	5.0%	.	.
Cc1ccc(S(=O)(=O)NC(=O)C2(C)CCN2C(=O)C2CCCCC2)cc1 (configuration not stated)	16.6%	19.8%	-6.7%	11.9%	6.4
CCc1ccc(NC(=O)C2CCCN(S(=O)(=O)c3ccc4c(c3)CC(C)N4C(C)=O)C2)cc1 (configuration not stated)	16.4µM*	7.2%	25.9µM*	-1.0%	-4.9
COc1cc2c(cc1OC)C1CC(=O)C(CC(C)C)CN1CC2 (configuration not stated)	-24.6%	4.1%	-24.0%	1.9%	12.5
Cc1ccccc1CCN(C(=O)Cn1nnc2ccccc21)C(C(=O)NCC1CCCO1)c1nc2ccccc2n1C (configuration not stated)	?	-0.5%	?	0.5%	9.9
CC(=O)N(CN1C(=O)c2ccc([N+](=O)[O-])cc2C1=O)c1cccc(C(=O)O)c1	11.2%	10.3%	10.6%	0.2%	0.0
O=C(CNC(=O)c1ccccc1)NCc1nc2ccccc2[nH]1	-8.0%	19.0%	-4.3%	16.6%	-1.3
O=C(NCCN1CCOCC1)c1cnn(-c2nccc(-c3ccccc3F)n2)c1C1CC1	6.9%[9.04 µM]	.	-9.8%	.	.
O=C(NCCc1ccccc1)c1ccc(CSc2nc3ccncc3n2Cc2cccc(F)c2)cc1	13µM*	.	11.6µM*	.	.
O=C(OCCOc1cccc(Cl)c1)c1cc(S(=O)(=O)N2CCCCC2)ccc1N1CCOCC1	14.6µM*	-7.2%	8.2µM*	-10.1%	-14.1
CCOc1ccc(NC(=O)c2c(N)n(C)c(=O)[nH]c2=O)cc1	0.4%	11.1%	-4.9%	9.2%	-9.7
Cc1cccc(NCC(=O)N/N=C\c2cccc(Oc3ccccc3)c2)c1	?	-14.9%	?	-23.6%	-1.3
Nc1nc(-c2ccccc2)c(N=Nc2cccc3ccccc23)s1	23.1µM*	?	16.4µM*	20.6µM*	-25.6
CN(C)c1ccc(CNC(=O)C2CCC(CNc3c(N4CCCCC4)c(=O)c3=O)CC2)cc1 (configuration not stated)	-24.5%	-0.1%	-14.5%	8.3%	28.9
CCN(C(=O)COC(=O)C1CC1)c1c(N)n(Cc2ccccc2)c(=O)[nH]c1=O	-2.8%	-10.4%	3.8%	-0.4%	-23.4
O=C(Cn1c(=O)n(CC2CCC(C(=O)NCCc3ccccc3)CC2)c(=O)c2ccccc21)Nc1ccccc1 (configuration not stated)	-19.7%	.	-5.3%	.	.
SMILES	TDP1 cell CPT	HT1080NT lethal	TDP1 cell noCPT	HT1080 IDH1KD tx	IL1B secr inh
Cc1nn(C)c(C)c1NS(=O)(=O)c1ccc(N2CCCC2=O)cc1	18.4µM*	-29.4%	16.4µM*	?	-56.6*
COc1ccccc1C(c1nnnn1CCc1ccccc1)N1CCCCCC1 (configuration not stated)	?	?	23.1µM*	?	-21.8
CN(C)S(=O)(=O)c1cccc(NC(=O)CSc2nnnn2-c2ccccc2)c1	14.6µM*	?	23.1µM*	-3.4%	-2.0
CN1CCN(c2ncc3c(n2)CCN(Cc2ccc(Br)s2)C3)CC1	23.1µM*	.	14.6µM*	.	.
O=C(O)CC1c2ccccc2CCN1S(=O)(=O)c1cccs1 (configuration not stated)	7.7%	10.1%	25.1%	16.3%	6.9
COc1ccc(N2CCN(Cc3nc(N)nc(Nc4ccccc4OC)n3)CC2)cc1	?	5.2%	?	3.6%	?
CCC(=O)Nc1ccc(S(=O)(=O)N2CCN(c3ccc(F)cc3)CC2)cc1	-17.4%	-6.0%	-20.7%	2.0%	-2.6
COc1ccccc1OCCC(=O)Nc1nc(C)cs1	-28.1%	?	-11.1%	7.2%	-22.8
C=C[C@@H](C1=CC(=O)C(OC)=C(OC)C1=O)c1ccccc1	1.16µM*	.	0.731µM*	.	.
O=C(NCCc1nnc2n1CCN(CC1CC=CCC1)CC2)c1ccc(F)cc1 (configuration not stated)	-0.5%	.	-5.6%	.	.
Clc1cccc(-n2cc(-c3ccccc3)c3c(N4CCCCC4)ncnc32)c1	16.4µM*	.	23.1µM*	.	.
NC(=O)C1CCN(S(=O)(=O)c2cccc(C(=O)O)c2)CC1	1.4%	15.8%	16.0%	16.7%	7.9
CC(=O)Nc1ccc(N=Nc2c(C)[nH]n(C(N)=S)c2=O)cc1	-16.0%	4.1%	-13.3%	1.7%	-6.6
